This is an account of results in PubChem BioAssay (EPA / NIEHS).

The source made the active and inactive calls. How the source made its calls: active means hit-call score of the fitted dose curve at least 0.9, where 1 is the maximum; inactive means score below 0.9.

Assay [1] in a line: BSK_4H_SRB: Viability Assessment in the BioMAP Diversity Plus: 4H Assay (AID 2283027).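 Further: cells exposed to compound for 24 h before staining.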 The following applies: primary human endothelial cells (HUVEC). A digest of the protocol: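 HUVEC, 24 h post-dose; 10% TCA fix, 0.1% SRB stain, A560 nm. Total protein = overt cytotoxicity, parallel to biomarker read. Bidirectional fit vs DMSO baseline.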
A short description of assay [2]: BSK_BE3C_SRB: Viability Assessment in the BioMAP Diversity Plus: BE3C Assay (AID 2283028). To be noted: primary human bronchial epithelial cells. A digest of the protocol:
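Primary human bronchial epithelium; chemical dosing, 24 h; 10% TCA fix, 0.1% SRB stain, A560; bidirectional fit vs DMSO baseline.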

Read-out in assay [3]: Thrombomodulin, THBD (gene 7056)
Briefly: BSK_3C_Thrombomodulin: BioMAP Diversity Plus: 3C Assay for Thrombomodulin Biomarker Activity (AID 2283029). The following applies: primary human endothelial cells (HUVEC); actives raise or lower the signal. A digest of the protocol: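 Endothelial cells from umbilical vein are dosed with test chemical and incubated 24 h. Thrombomodulin is then quantified by ELISA, with DMSO serving as negative control and activity baseline.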

Read-out in assay [4]: Urokinase-type plasminogen activator receptor (uPAR), PLAUR (gene 5329)
Briefly: BSK_4H_uPAR: BioMAP Diversity Plus: 4H Assay for Urokinase-type plasminogen activator receptor (uPAR) Biomarker Activity (AID 2283030). To be noted: primary human endothelial cells (HUVEC); actives raise or lower the signal. The essentials:
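HUVEC, 24 h post-dose; uPAR by ELISA; bidirectional fit vs DMSO baseline.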

Read-out in assay [5]: Vascular endothelial growth factor receptor 2 (Homo sapiens) (UniProt P35968)
As to the kind of experiment: BSK_4H_VEGFRII: BioMAP Diversity Plus: 4H Assay for Vascular endothelial growth factor receptor 2 (VEGFR2) Biomarker Activity (AID 2283031). To be noted: primary human endothelial cells (HUVEC); actives raise or lower the signal. The essentials:
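HUVEC (human primary), 4H system; 24 h post-dose; VEGFRII by ELISA; bidirectional curve fit vs DMSO baseline; gain or loss of signal scored.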

Read-out in assay [6]: Human Leukocyte Antigen - DR isotype (HLADR), HLA-DRA (gene 3122)
As to the kind of experiment: BSK_BE3C_HLADR: BioMAP Diversity Plus: BE3C Assay for Human Leukocyte Antigen - DR isotype (HLADR) Biomarker Activity (AID 2283032). To be noted: primary human bronchial epithelial cells; actives raise or lower the signal. The essentials: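 Chemicals are dosed onto BE3C bronchial epithelial cultures of human origin and left 24 h. HLA-DR is then measured by ELISA, and the endpoint is fitted in both directions using DMSO as the activity baseline.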

Read-out in assay [7]: Vascular cell adhesion molecule 1 (VCAM1), VCAM1 (gene 7412)
As to the kind of experiment: BSK_4H_VCAM1: BioMAP Diversity Plus: 4H Assay for Vascular cell adhesion molecule 1 (VCAM1) Biomarker Activity (AID 2283033).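 Further: cell-surface VCAM-1 protein measured by ELISA.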 To be noted: primary human endothelial cells (HUVEC); actives raise or lower the signal. A digest of the protocol:
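Chemicals are added to primary human umbilical vein endothelial cells. After 24 h, VCAM-1 levels are measured by ELISA. Values come from bidirectional fitting referenced to DMSO.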

Read-out in assay [8]: Interferon-gamma inducible Protein 10 (IP10), CXCL10 (gene 3627)
As to the kind of experiment: BSK_BE3C_IP10: BioMAP Diversity Plus: BE3C Assay for Interferon-gamma inducible Protein 10 (IP10) Biomarker Activity (AID 2283034). The following applies: primary human bronchial epithelial cells; actives raise or lower the signal. The essentials:
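IP-10 quantified by ELISA serves as the endpoint. Cells: primary human bronchial epithelium, read 24 h after compound addition. Activity is derived by bidirectional fitting with DMSO as negative control.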

Read-out in assay [9]: Monokine induced gamma interferon (MIG), CXCL9 (gene 4283)
Briefly: BSK_BE3C_MIG: BioMAP Diversity Plus: BE3C Assay for Monokine induced gamma interferon (MIG) Biomarker Activity (AID 2283035). To be noted: primary human bronchial epithelial cells; actives raise or lower the signal. A digest of the protocol:
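Dose cells (human primary bronchial epithelial), incubate 24 h, quantify MIG by ELISA, then fit concentration–response in both directions relative to DMSO control.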

Read-out in assay [10]: Transforming growth factor beta 1 (TGFb1), TGFB1 (gene 7040)
Briefly: BSK_BE3C_TGFb1: BioMAP Diversity Plus: BE3C Assay for Transforming growth factor beta 1 (TGFb1) Biomarker Activity (AID 2283036;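 further: TGF-b1 protein level measured by ELISA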). The following applies: primary human bronchial epithelial cells; actives raise or lower the signal. A digest of the protocol:
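Bronchial epithelial primary cells are treated with test chemical, then TGF-b1 is quantified by ELISA after 24 hours. Values derive from bidirectional fitting against DMSO, with cytotoxicity checked by SRB staining in parallel cultures.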

Read-out in assay [11]: Plasminogen activator inhibitor-1 (PAI1), SERPINE1 (gene 5054)
Briefly: BSK_BE3C_PAI1: BioMAP Diversity Plus: BE3C Assay for Plasminogen activator inhibitor-1 (PAI1) Biomarker Activity (AID 2283037). The following applies: primary human bronchial epithelial cells; actives raise or lower the signal. A digest of the protocol:
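Values derive from bidirectional fitting against DMSO baseline of PAI-1 levels, measured by ELISA in human bronchial epithelial cells 24 h after compound addition.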

Read-out in assay [12]: urokinase plasminogen activator (uPA), PLAU (gene 5328)
As to the kind of experiment: BSK_BE3C_uPA: BioMAP Diversity Plus: BE3C Assay for urokinase plasminogen activator (uPA) Biomarker Activity (AID 2283038).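 Further: uPA protein level quantified by ELISA in cell cultures; uPA read one day after compound addition.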 To be noted: primary human bronchial epithelial cells; actives raise or lower the signal. A digest of the protocol: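 ELISA read-out of uPA in human lung primary bronchial epithelial cultures, 24 h post-dosing. Gain or loss of signal fitted bidirectionally relative to DMSO baseline; cytotoxicity checked in parallel cultures via SRB total protein stain.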

Read-out in assay [13]: Urokinase-type plasminogen activator receptor (uPAR), PLAUR (gene 5329)
As to the kind of experiment: BSK_BE3C_uPAR: BioMAP Diversity Plus: BE3C Assay for Urokinase-type plasminogen activator receptor (uPAR) Biomarker Activity (AID 2283039).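 Further: uPAR protein level measured by ELISA on the cells; cells exposed to compound for one day before measurement.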 The following applies: primary human bronchial epithelial cells; actives raise or lower the signal. The essentials:
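Steps: dose human primary bronchial epithelial cells, incubate 24 h, measure uPAR by ELISA, then fit gain- or loss-of-signal response bidirectionally relative to DMSO.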

Read-out in assay [14]: Interleukin-6 (IL6), IL6 (gene 3569)
Briefly: BSK_CASM3C_IL6: BioMAP Diversity Plus: CASM3C Assay for Interleukin-6 (IL6) Biomarker Activity for (AID 2283040). To be noted: primary human coronary artery smooth muscle cells; actives raise or lower the signal.

Read-out in assay [15]: Tissue plasminogen activator (tPA), PLAT (gene 5327)
Briefly: BSK_BE3C_tPA: BioMAP Diversity Plus: BE3C Assay for Tissue plasminogen activator (tPA) Biomarker Activity (AID 2283041).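 Further: tPA level quantified by ELISA one day after compound addition.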 The following applies: primary human bronchial epithelial cells; actives raise or lower the signal. The essentials:
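Gain- or loss-of-signal in tPA, measured by ELISA, derived by bidirectional fitting against DMSO. Cells: human primary bronchial epithelial; read at 24 h after chemical dosing.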

Read-out in assay [16]: Interleukin-8 (IL8), CXCL8 (gene 3576)
Briefly: BSK_CASM3C_IL8: BioMAP Diversity Plus: CASM3C Assay for Interleukin-8 (IL8) Biomarker Activity (AID 2283042).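 Further: IL-8 protein level quantified by ELISA.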 To be noted: primary human coronary artery smooth muscle cells; actives raise or lower the signal.

Read-out in assay [17]: Human Leukocyte Antigen - DR isotype (HLADR), HLA-DRA (gene 3122)
Briefly: BSK_CASM3C_HLADR: BioMAP Diversity Plus: CASM3C Assay for Human Leukocyte Antigen - DR isotype (HLADR) Biomarker Activity (AID 2283043).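 Further: cell-surface HLA-DR protein level quantified by ELISA.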 The following applies: primary human coronary artery smooth muscle cells; actives raise or lower the signal.

Read-out in assay [18]: Macrophage colony-stimulating factor (MCSF), CSF1 (gene 1435)
As to the kind of experiment: BSK_CASM3C_MCSF: BioMAP Diversity Plus: CASM3C Assay for Macrophage colony-stimulating factor (MCSF) Biomarker Activity (AID 2283044).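 Further: M-CSF protein amount quantified by ELISA after 24 h exposure.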 To be noted: primary human coronary artery smooth muscle cells; actives raise or lower the signal.

Read-out in assay [19]: Low-density lipoprotein receptor (LDLR), LDLR (gene 3949)
Briefly: BSK_CASM3C_LDLR: BioMAP Diversity Plus: CASM3C Assay for Low-density lipoprotein receptor (LDLR) Biomarker Activity (AID 2283045).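 Further: LDLR protein level on the cell surface quantified by ELISA.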 To be noted: primary human coronary artery smooth muscle cells; actives raise or lower the signal.

Read-out in assay [20]: Monocyte Chemoattractant Protein-1 (MCP1), CCL2 (gene 6347)
As to the kind of experiment: BSK_CASM3C_MCP1: BioMAP Diversity Plus: CASM3C Assay for Monocyte Chemoattractant Protein-1 (MCP1) Biomarker Activity (AID 2283046).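 Further: MCP-1 level quantified by ELISA 24 h after dosing.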 To be noted: primary human coronary artery smooth muscle cells; actives raise or lower the signal.

As for `CCc1nc(N)nc(N)c1-c1ccc(Cl)cc1`, the result in assay [1], in assay [2], in assay [3], in assay [4], in assay [5] and in assay [6] was inactive. In addition, the outcome in assay [7], in assay [8], in assay [9], in assay [10], in assay [11] and in [12] was inactive. The outcome in assay [13], in [14], in assay [15], in assay [16], in [17] and in assay [18] was inactive. Besides, the outcome in assay [19] and in assay [20] was inactive.

As for `C=CCCCCCCCCCCCC`, the result in assay [1], in assay [2], in assay [3], in assay [4], in assay [5] and in [7] was inactive. In addition, the result in assay [8], in assay [9], in [10], in [11], in [12] and in [13] was inactive. Also, the outcome in [14], in [15], in assay [16], in [17], in assay [18] and in [19] was inactive. Further, the result in assay [20] was inactive.

For `CN(C)C(=O)NC1(c2ccccc2)CCN(CCC[C@]2(c3ccc(Cl)c(Cl)c3)CCCN(C(=O)c3ccccc3)C2)CC1`, the result in assay [1], in assay [2], in assay [3], in assay [4], in assay [5] and in assay [6] was inactive. Besides, the outcome in assay [7], in [8], in assay [9], in assay [10], in [11] and in assay [12] was inactive. The result in assay [13], in assay [14], in assay [15], in assay [16], in [17] and in assay [18] was inactive. For the same molecule, the figures for the AC50 in assay [19] and in [20] were 5 µM (active) and 37 nM (active), respectively.

`CC(=O)OCC(COC(C)=O)OC(C)=O`: the result in assay [1], in [2], in assay [3], in assay [4], in assay [5] and in assay [7] was inactive. The outcome in assay [8], in [9], in assay [10], in [11], in assay [12] and in assay [13] was inactive. In addition, the outcome in [14], in assay [15], in [16], in assay [17], in [18] and in assay [19] was inactive. In addition, the result in [20] was inactive.

As to `CSc1ccc(Oc2ccc(S(N)(=O)=O)cc2CN(C)C)cc1C`, the outcome in assay [1], in assay [2], in assay [3], in assay [5], in assay [6] and in [7] was inactive. Moreover, the outcome in assay [8], in assay [9], in [10], in assay [11], in assay [12] and in assay [13] was inactive. For the same molecule, the result in [14], in assay [15], in [16], in assay [17], in assay [18] and in assay [19] was inactive. In assay [20], the result was inactive. The AC50 in assay [4] is 12.2 µM (active).

Take `NC1CCCCC1`: the outcome in assay [1], in [2], in [3], in [4], in [5] and in assay [7] was inactive. For the same molecule, the result in assay [8], in assay [9], in [10], in assay [11], in [12] and in assay [13] was inactive. Moreover, the outcome in assay [14], in assay [15], in [16], in assay [17], in assay [18] and in assay [19] was inactive. Besides, the outcome in assay [20] was inactive.

`O=C(NS(=O)(=O)/C=C/c1cccs1)c1ccc(F)cc1Br`: the result in [1], in assay [2], in assay [3], in assay [4], in assay [5] and in assay [7] was inactive. For the same molecule, the outcome in assay [9], in assay [10], in assay [11], in assay [12], in assay [13] and in [14] was inactive. The result in assay [15], in assay [16], in assay [17], in assay [18], in [19] and in [20] was inactive. The AC50 in assay [8] was 32.6 µM (active).
